# From ChEMBL document CHEMBL1961873, “Compounds: GSK PKIS; Assays: Nanosyn kinase panel” (2012)
# Legend:
# [1] = biological target: Sphingosine kinase 1 (Homo sapiens) (UniProt Q9NYA1); conditions: at 1 µM;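 further: mean SPHK1 inhibition value reported from the GSK PKIS kinase panel screen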
# [2] = biological target: T1, Sphingosine kinase 2 (Homo sapiens) (UniProt Q9NRA0); conditions: at 0.1 µM
# T1 sequence (whole entry): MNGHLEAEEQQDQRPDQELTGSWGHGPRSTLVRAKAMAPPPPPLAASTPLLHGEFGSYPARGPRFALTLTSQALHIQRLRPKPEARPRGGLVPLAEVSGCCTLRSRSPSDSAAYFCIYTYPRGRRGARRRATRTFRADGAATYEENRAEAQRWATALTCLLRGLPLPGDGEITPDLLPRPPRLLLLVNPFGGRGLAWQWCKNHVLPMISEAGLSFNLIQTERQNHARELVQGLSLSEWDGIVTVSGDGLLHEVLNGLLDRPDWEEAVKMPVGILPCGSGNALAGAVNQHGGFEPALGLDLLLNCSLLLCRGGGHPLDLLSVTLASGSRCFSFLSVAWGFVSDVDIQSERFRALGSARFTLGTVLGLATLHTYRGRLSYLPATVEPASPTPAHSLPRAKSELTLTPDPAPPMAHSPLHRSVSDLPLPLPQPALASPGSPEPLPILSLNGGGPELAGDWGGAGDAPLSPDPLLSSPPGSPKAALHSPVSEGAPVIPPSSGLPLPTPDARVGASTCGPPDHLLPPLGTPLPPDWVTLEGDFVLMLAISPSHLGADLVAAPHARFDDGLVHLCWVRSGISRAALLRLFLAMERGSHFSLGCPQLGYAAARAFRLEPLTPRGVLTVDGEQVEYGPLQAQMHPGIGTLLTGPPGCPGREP
# [3] = biological target: T1, Sphingosine kinase 2 (Homo sapiens); conditions: at 1 µM
# [4] = biological target: Casein kinase II subunit alpha (Homo sapiens) (UniProt P68400); conditions: at 0.1 µM
# Chain of Casein kinase II subunit alpha (Homo sapiens) (P68400 whole entry, looked up): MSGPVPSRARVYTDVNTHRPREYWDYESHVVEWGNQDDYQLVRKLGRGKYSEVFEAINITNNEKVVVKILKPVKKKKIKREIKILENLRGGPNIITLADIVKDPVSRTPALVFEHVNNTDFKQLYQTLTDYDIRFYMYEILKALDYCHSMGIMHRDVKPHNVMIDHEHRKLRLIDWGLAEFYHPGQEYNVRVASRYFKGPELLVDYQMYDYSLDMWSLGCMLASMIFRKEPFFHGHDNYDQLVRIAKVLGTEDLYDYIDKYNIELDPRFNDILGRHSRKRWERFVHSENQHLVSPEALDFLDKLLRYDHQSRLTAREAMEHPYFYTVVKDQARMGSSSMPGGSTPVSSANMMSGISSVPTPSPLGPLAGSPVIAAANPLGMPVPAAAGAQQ
# [5] = biological target: Casein kinase II subunit alpha (Homo sapiens) (UniProt P68400); conditions: at 1 µM
# [6] = biological target: T2, Inhibitor of nuclear factor kappa-B kinase subunit alpha (Homo sapiens) (UniProt O15111); conditions: at 0.1 µM
# T2 sequence (whole entry): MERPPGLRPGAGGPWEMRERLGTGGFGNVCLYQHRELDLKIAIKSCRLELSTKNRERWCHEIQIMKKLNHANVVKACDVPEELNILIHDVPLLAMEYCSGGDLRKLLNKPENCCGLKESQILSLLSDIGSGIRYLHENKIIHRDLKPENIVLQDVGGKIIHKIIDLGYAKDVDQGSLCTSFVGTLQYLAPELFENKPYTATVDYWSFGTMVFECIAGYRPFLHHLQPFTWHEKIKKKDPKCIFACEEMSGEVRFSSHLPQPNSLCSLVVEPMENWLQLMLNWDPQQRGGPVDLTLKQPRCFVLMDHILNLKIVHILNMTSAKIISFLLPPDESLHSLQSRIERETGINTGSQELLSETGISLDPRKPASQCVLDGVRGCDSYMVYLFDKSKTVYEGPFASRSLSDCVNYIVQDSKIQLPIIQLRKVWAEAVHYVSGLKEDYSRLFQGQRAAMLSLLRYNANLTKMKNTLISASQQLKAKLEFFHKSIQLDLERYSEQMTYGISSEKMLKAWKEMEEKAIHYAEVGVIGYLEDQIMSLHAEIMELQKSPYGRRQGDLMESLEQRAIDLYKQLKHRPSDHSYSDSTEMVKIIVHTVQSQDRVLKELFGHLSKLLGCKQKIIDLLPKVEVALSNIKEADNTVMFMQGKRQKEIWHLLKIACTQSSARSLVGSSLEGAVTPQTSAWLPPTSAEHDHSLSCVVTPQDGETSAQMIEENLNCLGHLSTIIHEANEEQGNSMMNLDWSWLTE
# [7] = biological target: T2, Inhibitor of nuclear factor kappa-B kinase subunit alpha (Homo sapiens); conditions: at 1 µM
# [8] = biological target: T3, Inhibitor of nuclear factor kappa-B kinase subunit beta (Homo sapiens) (UniProt O14920); conditions: at 0.1 µM
# T3 sequence (whole entry): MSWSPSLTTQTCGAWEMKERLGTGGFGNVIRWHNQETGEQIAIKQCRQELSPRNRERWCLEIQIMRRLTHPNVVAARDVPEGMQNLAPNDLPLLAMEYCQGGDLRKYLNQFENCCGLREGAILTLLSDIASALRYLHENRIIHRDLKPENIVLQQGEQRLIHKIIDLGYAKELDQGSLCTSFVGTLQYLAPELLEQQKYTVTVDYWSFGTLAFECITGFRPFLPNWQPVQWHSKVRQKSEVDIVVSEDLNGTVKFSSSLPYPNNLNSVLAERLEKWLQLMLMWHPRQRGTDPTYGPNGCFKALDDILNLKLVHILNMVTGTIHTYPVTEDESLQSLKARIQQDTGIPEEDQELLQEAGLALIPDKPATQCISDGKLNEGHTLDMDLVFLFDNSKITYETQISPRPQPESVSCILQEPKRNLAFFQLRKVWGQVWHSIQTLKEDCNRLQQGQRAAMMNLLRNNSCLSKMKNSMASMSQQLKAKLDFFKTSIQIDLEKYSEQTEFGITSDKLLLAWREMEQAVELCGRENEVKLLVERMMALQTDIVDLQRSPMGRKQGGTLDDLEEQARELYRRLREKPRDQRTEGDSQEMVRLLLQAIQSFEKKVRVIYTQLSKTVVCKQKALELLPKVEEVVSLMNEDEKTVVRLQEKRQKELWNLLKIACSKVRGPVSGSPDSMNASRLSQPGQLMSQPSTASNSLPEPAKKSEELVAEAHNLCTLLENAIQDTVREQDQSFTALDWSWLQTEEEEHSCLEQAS
# [9] = biological target: T3, Inhibitor of nuclear factor kappa-B kinase subunit beta (Homo sapiens); conditions: at 1 µM
# [10] = biological target: T4, Inhibitor of nuclear factor kappa-B kinase subunit epsilon (Homo sapiens) (UniProt Q14164); conditions: at 0.1 µM
# T4 sequence (whole entry): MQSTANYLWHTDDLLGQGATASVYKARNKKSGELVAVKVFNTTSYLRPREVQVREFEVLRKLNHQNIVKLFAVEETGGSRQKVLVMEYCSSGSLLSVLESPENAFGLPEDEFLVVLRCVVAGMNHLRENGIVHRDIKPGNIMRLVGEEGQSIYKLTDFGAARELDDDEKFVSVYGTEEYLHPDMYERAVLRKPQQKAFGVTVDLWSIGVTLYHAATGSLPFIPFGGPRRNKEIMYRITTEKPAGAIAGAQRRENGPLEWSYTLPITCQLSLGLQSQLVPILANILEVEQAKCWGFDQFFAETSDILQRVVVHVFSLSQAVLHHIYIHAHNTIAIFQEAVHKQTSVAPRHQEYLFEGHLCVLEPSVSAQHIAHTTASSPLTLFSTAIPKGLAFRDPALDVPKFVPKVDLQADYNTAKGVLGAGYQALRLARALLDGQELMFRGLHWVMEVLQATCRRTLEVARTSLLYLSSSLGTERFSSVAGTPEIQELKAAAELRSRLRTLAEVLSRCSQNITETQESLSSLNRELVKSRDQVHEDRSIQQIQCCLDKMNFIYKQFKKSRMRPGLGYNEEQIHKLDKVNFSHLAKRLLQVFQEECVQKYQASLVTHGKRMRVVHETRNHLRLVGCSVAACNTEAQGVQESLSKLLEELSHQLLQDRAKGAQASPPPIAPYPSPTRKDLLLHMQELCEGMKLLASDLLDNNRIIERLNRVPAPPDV
# [11] = biological target: T4, Inhibitor of nuclear factor kappa-B kinase subunit epsilon (Homo sapiens); conditions: at 1 µM
# [12] = biological target: T5, Serine/threonine-protein kinase Nek1 (Homo sapiens) (UniProt Q96PY6); conditions: at 0.1 µM
# T5 sequence (whole entry): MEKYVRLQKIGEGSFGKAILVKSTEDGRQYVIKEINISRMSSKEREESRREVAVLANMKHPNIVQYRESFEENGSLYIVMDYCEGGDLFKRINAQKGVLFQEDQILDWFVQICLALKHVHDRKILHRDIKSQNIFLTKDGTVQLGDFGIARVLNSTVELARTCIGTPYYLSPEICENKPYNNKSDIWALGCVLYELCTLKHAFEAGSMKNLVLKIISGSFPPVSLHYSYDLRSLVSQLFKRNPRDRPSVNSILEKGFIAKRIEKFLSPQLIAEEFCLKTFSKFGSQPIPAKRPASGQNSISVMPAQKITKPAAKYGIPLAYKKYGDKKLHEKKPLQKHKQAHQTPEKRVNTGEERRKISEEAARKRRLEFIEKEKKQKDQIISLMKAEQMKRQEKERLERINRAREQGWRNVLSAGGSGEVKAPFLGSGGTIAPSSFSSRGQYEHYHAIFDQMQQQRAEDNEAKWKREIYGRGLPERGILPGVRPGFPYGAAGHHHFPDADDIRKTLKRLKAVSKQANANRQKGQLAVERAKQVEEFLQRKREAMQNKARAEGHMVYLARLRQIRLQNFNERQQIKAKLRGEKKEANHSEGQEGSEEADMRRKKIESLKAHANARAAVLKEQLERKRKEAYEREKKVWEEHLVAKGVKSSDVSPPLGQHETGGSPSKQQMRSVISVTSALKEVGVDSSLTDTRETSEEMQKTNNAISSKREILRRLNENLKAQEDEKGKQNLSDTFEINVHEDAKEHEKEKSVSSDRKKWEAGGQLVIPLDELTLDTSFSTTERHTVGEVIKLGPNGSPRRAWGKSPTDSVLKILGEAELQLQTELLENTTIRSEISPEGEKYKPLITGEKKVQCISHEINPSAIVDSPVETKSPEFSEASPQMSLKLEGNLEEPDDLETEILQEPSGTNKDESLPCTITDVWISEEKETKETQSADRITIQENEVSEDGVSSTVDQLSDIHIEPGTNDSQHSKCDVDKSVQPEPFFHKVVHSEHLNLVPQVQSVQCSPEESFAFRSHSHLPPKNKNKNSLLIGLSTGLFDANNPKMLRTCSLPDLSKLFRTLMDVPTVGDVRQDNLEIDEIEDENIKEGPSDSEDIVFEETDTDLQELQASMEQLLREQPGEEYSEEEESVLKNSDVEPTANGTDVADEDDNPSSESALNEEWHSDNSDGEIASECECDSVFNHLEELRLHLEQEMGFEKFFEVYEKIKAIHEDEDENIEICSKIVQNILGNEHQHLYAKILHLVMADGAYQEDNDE
# [13] = biological target: T5, Serine/threonine-protein kinase Nek1 (Homo sapiens); conditions: at 1 µM
# [14] = biological target: T6, Serine/threonine-protein kinase Nek2 (Homo sapiens) (UniProt P51955); conditions: at 0.1 µM
# T6 sequence (whole entry): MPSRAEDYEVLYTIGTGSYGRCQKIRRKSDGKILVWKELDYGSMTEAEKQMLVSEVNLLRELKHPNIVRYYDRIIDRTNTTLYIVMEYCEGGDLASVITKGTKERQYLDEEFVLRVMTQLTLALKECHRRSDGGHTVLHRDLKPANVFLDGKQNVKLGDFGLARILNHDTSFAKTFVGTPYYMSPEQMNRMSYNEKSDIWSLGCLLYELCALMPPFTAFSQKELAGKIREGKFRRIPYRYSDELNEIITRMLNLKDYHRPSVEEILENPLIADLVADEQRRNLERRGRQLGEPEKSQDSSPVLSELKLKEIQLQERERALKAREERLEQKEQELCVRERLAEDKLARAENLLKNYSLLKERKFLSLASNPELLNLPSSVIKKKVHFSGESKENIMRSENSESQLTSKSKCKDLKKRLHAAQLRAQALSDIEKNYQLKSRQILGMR
# [15] = biological target: T6, Serine/threonine-protein kinase Nek2 (Homo sapiens); conditions: at 1 µM
# [16] = biological target: Serine/threonine-protein kinase Nek6 (Homo sapiens) (UniProt Q9HC98); conditions: at 0.1 µM
# Chain of Serine/threonine-protein kinase Nek6 (Homo sapiens) (Q9HC98 whole entry): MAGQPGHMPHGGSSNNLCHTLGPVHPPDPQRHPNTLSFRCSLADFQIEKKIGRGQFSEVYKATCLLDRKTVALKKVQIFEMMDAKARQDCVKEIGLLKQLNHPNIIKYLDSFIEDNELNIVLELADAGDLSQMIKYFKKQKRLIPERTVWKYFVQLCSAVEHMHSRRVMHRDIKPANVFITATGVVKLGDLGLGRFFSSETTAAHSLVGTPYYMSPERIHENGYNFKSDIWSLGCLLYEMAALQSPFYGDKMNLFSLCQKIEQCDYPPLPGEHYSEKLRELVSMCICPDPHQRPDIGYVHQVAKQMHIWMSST
# [17] = biological target: Serine/threonine-protein kinase Nek6 (Homo sapiens) (UniProt Q9HC98); conditions: at 1 µM
# [18] = biological target: Serine/threonine-protein kinase Nek7 (Homo sapiens) (UniProt Q8TDX7); conditions: at 0.1 µM
# Chain of Serine/threonine-protein kinase Nek7 (Homo sapiens) (Q8TDX7 whole entry, looked up): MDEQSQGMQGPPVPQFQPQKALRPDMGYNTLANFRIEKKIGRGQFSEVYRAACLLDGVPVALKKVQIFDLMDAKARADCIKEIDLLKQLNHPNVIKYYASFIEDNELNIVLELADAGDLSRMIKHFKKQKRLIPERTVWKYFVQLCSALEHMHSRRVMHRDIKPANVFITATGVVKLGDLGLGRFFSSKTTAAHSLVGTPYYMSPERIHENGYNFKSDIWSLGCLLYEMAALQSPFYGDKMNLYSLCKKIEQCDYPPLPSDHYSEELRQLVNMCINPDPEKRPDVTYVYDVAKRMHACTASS
# [19] = biological target: Serine/threonine-protein kinase Nek7 (Homo sapiens) (UniProt Q8TDX7); conditions: at 1 µM
# [20] = biological target: T7, Serine/threonine-protein kinase Nek9 (Homo sapiens) (UniProt Q8TD19); conditions: at 0.1 µM;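 further: reported value is the mean percent inhibition of NEK9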
# T7 sequence (whole entry): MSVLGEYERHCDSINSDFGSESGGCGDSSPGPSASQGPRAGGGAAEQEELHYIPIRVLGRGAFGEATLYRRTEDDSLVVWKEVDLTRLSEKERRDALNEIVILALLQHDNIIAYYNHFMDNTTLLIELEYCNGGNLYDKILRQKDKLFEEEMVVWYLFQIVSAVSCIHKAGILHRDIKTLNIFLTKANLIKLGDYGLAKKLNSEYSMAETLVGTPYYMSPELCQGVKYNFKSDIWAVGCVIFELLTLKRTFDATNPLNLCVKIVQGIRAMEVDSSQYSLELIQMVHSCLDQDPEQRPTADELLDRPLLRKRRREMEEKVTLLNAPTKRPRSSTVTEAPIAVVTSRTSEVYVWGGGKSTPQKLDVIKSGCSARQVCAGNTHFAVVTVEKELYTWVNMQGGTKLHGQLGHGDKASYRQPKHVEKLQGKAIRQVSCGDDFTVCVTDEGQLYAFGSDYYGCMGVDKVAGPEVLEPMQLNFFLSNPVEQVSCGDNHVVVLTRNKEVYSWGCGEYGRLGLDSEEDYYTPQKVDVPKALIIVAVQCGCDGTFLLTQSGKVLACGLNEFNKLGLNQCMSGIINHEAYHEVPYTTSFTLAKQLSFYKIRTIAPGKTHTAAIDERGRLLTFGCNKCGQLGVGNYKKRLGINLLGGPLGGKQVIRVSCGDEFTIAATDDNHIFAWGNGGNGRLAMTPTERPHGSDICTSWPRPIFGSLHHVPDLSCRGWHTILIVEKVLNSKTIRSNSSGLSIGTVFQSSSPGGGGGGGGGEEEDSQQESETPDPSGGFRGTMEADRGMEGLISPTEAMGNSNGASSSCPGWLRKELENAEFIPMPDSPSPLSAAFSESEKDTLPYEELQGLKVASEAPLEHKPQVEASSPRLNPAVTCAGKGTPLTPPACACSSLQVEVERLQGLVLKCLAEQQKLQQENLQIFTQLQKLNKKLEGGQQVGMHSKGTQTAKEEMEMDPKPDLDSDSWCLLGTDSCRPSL
# Chain of Sphingosine kinase 1 (Homo sapiens) (Q9NYA1 whole entry): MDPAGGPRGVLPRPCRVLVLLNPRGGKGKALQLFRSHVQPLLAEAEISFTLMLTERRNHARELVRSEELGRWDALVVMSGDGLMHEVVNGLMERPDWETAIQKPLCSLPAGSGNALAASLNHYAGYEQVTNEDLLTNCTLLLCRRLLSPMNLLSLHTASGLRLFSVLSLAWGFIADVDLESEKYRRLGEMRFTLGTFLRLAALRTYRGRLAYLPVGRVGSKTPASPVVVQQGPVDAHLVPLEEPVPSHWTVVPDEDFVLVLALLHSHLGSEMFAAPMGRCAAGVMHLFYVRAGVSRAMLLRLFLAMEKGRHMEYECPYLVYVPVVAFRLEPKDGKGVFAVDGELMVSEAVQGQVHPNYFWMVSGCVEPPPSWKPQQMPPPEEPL
smiles,measurement,setting,value
CN(C)CCCNc1nccc(-c2c(-c3ccc(F)cc3)nn3cc(C(F)(F)F)ccc23)n1,inhibition,[1],-2.46%
same,inhibition,[2],-0.03%
same,inhibition,[3],-0.25%
same,inhibition,[4],1.85%
same,inhibition,[5],6.47%
same,inhibition,[6],4.46%
same,inhibition,[7],-1.7%
same,inhibition,[8],1.56%
same,inhibition,[9],0%
same,inhibition,[10],2.49%
same,inhibition,[11],1.28%
same,inhibition,[12],2.23%
same,inhibition,[13],4.09%
same,inhibition,[14],1.87%
same,inhibition,[15],1.49%
same,inhibition,[16],1.82%
same,inhibition,[17],-1.46%
same,inhibition,[18],2.85%
same,inhibition,[19],1.37%
same,inhibition,[20],5.9%
